Screening results (PubChem BioAssay)
D2 PAM-1: potentiates the human D2 dopamine receptor allosterically | P14416 | DiscoveRx D2 beta-arrestin cells, luminescence, 90 min; 100% = 57 uM dopamine signal | potentiation, % (concentration not given with the values) | hit rate 0.23% among 360,000; in the data active means potentiation above about 50%; inconclusive means mostly about 30% to 49%
Target sequence (P14416 whole entry, looked up): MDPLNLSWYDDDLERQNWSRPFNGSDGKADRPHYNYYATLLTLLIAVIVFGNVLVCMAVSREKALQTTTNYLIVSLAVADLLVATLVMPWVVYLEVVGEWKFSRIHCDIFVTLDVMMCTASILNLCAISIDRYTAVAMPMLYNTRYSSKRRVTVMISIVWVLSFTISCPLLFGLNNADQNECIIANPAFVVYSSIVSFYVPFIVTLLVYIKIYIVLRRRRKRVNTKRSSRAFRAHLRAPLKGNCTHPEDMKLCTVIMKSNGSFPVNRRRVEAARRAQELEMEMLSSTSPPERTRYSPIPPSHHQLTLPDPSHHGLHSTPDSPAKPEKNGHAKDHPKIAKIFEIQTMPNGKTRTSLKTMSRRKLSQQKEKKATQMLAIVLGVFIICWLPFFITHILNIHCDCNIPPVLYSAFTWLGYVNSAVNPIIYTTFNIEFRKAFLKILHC
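D2 cells co-treated with compound plus 50 nM dopamine (EC20) for 90 min at 37 deg C to detect potentiation. Beta-arrestin recruitment was read as enzyme-fragment luminescence after 1 h at ambient temperature. Full response was set by 57 uM dopamine.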
D2 PAM-2: positive allosteric modulators of human D2 dopamine receptor; P14416; HEK293 T-REx D2, calcium flux, EC20 dopamine potentiation; potentiation, % at 10 µM; hit rate 0.34% among 340,000;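 active means potentiation over 3 SD above the plate norm, cut at about 30% in these data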; further: 0% is about no effect
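Tetracycline-induced HEK293 T-REx cells force-coupled to calcium signalling expressed D2; compounds were pin-added after a 10 s baseline, read kinetically 180 s, then an EC20 dopamine challenge followed with a further 180 s calcium read.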
D2 antagonist: D2 dopamine receptor (human) antagonism; P14416; inhibition, % at 10 µM; hit rate 2% among 340,000; HEK293 TREx D2 cells, calcium flux, dopamine EC80; in the data active means inhibition above about 30%; inactive means below that, where a call was filed; further: 0% is about no effect
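Dopamine at EC80 is the agonist stimulus; test compounds precede it by 180 s. Calcium flux read kinetically in a force-coupled, inducible HEK293 T-REx D2 cell line.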
D2 ag-1: human D2 receptor agonism in beta-arrestin assay | P14416 | DiscoveRx PathHunter D2 beta-arrestin, luminescence, 90 min; 100% = 57 uM dopamine signal | activation, % (no concentration beside the values) | hit rate 0.084% among 360,000 | AID 624465; in the data active means activation above about 40%; inconclusive means between about 15% and that limit
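DiscoveRx PathHunter D2 beta-arrestin cells (2,100/well) attached overnight, then compound-stimulated 90 min at 37 C in HBSS/10 mM HEPES/0.1% Tween-20 buffer; beta-galactosidase complementation read by luminescence after 1 h at ambient temperature. Dopamine 57 uM final (EC100) as control.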
D2 ag-2: activates the human D2 dopamine receptor | hit rate 0.53% among 340,000 | activation, % at 2 µM | HEK293 T-REx D2 cells, calcium flux agonist mode | AID 485358;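 active means activation over 3 SD above normal in the single-dose calcium agonist read, cut at about 30% in these data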; further: 0% is about no effect
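HEK293 Trex D2 cells, tetracycline-induced, o/n 30 C 5% CO2; no-wash Ca dye, RT 30–90 min; 10-cycle baseline, 23 nl cpd added, kinetic Ca read 180 s; agonist hits = positive Ca response.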
* = called active by the depositor. Most compounds without a hit are left out; they make up all but 2.4% or so of the library.

Results for Cc1ccc(NC(=O)CCc2nnc3ccc(N4CCC(C)CC4)nn23)nc1 ?
D2 PAM-1: -9; D2 PAM-2: 10; D2 antagonist: 32*; D2 ag-1: -3; D2 ag-2: 0

Results for CC1CCN(C(=O)C2COc3ccccc3C2)CC1 (stereo not given) ?
D2 PAM-2: 7; D2 ag-2: 0

What do the screens show for `Cc1cc(NC(=O)c2ccccc2)ncc1NC(=O)c1cccs1`?
D2 PAM-1: -3; D2 PAM-2: 1; D2 antagonist: 36*; D2 ag-1: 2; D2 ag-2: -1

What do the screens show for `CCN(c1ccccc1)c1nnc(NC(=O)Nc2ccc(Br)cc2F)s1`?
D2 PAM-2: 0; D2 ag-2: 1

Results for CCn1c(COc2ccccc2)nnc1SCC(=O)c1cccc([N+](=O)[O-])c1 ?
D2 PAM-1: 8; D2 PAM-2: 35*; D2 antagonist: 6; D2 ag-1: -1; D2 ag-2: 0

How did CCc1cc2c(NC(Cc3c[nH]c4ccccc34)C(=O)O)nc(C)nc2s1 (stereo not given) do in these assays?
D2 PAM-1: 4; D2 PAM-2: -1; D2 antagonist: 34*; D2 ag-1: 4; D2 ag-2: -2

Results for CCc1cc2ccc(C)cc2nc1SCC(=O)Nc1cc(C)on1 ?
D2 PAM-1: 0; D2 PAM-2: 3; D2 antagonist: -7; D2 ag-1: -1; D2 ag-2: 0

Results for CCOC(=O)c1sc(NC(=O)CSc2n[nH]c(-c3ccccc3)n2)c(C#N)c1C ?
D2 PAM-1: 14; D2 PAM-2: 2; D2 antagonist: 39*; D2 ag-1: 0; D2 ag-2: 1

Results for COc1ccc(C(CNC(=O)COc2ccc(Cl)c(C)c2)N2CCCCC2)cc1 (stereo not given) ?
D2 PAM-1: -34; D2 PAM-2: -27; D2 antagonist: 37*; D2 ag-1: 0; D2 ag-2: 0

Results for Cc1nc(C(=O)NCC(=O)c2ccccc2)c(C(F)(F)F)o1 ?
D2 PAM-1: -1; D2 PAM-2: -1; D2 antagonist: 32*; D2 ag-1: -5; D2 ag-2: 0

What do the screens show for `Cc1cc(C)nc(N/N=C/c2ccccc2)n1`?
D2 PAM-1: -5; D2 PAM-2: 6; D2 antagonist: 44*; D2 ag-1: -3; D2 ag-2: 1

How did O=C(Nc1ccc2oc(-c3ccccc3)nc2c1)c1cc(-n2cnnc2)ccc1Cl do in these assays?
D2 PAM-1: 0; D2 ag-1: 4

How did C/C=C(\C)CN1CCN(c2cccc(C)c2C)CC1 do in these assays?
D2 PAM-1: -28; D2 PAM-2: -23; D2 antagonist: 85*; D2 ag-1: 1; D2 ag-2: 1

What do the screens show for `COc1ccc(Cn2cc(S(=O)(=O)c3ccc(C)cc3)c(=O)c3cc(F)ccc32)cc1`?
D2 PAM-2: -26

What do the screens show for `CCOC(=O)C1CCCN(CC(O)COC(c2ccccc2)c2ccccc2)C1` (stereo not given)?
D2 PAM-1: -12; D2 antagonist: 33*; D2 ag-1: -2; D2 ag-2: -3

What do the screens show for `Cc1ccc(NC(=O)c2ccc(CNS(=O)(=O)c3ccc4c(c3)C(C)(C)C(=O)N4C)cc2)cc1F`?
D2 ag-2: 0

What do the screens show for `Cc1cc(C)c(NC(=O)C2CCCN(S(=O)(=O)c3c(C)noc3/C=C/N(C)C)C2)c(C)c1` (stereo not given)?
D2 PAM-1: -3; D2 PAM-2: -1; D2 antagonist: 33*; D2 ag-1: -2; D2 ag-2: 0

Results for O=C(Nc1ccc2c(c1)OCO2)c1cnn2cccnc12 ?
D2 PAM-1: -5; D2 PAM-2: 28; D2 antagonist: 69*; D2 ag-1: -1; D2 ag-2: 0

What do the screens show for `Cc1[nH]c2c(C)cccc2c1CCNC(=O)c1ccc2c(c1[N+](=O)[O-])C(=O)c1ccccc1C2=O`?
D2 PAM-1: 93*; D2 PAM-2: -7; D2 antagonist: -5; D2 ag-1: inconclusive; D2 ag-2: 0

What do the screens show for `O=C1C2CCCCN2C(=O)N1CCCN1CCN(c2ccc(F)cc2)CC1` (stereo not given)?
D2 PAM-1: -22; D2 PAM-2: -10; D2 antagonist: -12; D2 ag-1: -1; D2 ag-2: 1

How did Cc1ccc(-c2cn(-c3ccccc3)c(SCC(N)=O)n2)cc1C do in these assays?
D2 PAM-1: 6; D2 PAM-2: -7; D2 antagonist: 10; D2 ag-1: -3; D2 ag-2: -1

Results for O=C(NC1CCN(Cc2ccccc2)CC1)C1COc2ccccc2O1 (stereo not given) ?
D2 PAM-1: -46; D2 PAM-2: -25; D2 antagonist: 34*; D2 ag-1: 3; D2 ag-2: -2

How did COc1cc(Nc2nn(-c3ccc(OC(F)(F)F)cc3)nc2C(C)=O)cc(OC)c1 do in these assays?
D2 PAM-2: 5; D2 ag-2: 1

How did COc1ccc(OC)c(N2C(=O)CC(Cc3cc(C)cc(C)c3)C2=O)c1 (stereo not given) do in these assays?
D2 PAM-1: 10; D2 PAM-2: 30*; D2 antagonist: 10; D2 ag-1: -1; D2 ag-2: 0

What do the screens show for `O=C(c1cccc2ccccc12)C1CCCN(C(=O)CCc2cnccn2)C1` (stereo not given)?
D2 PAM-1: -4; D2 PAM-2: 0; D2 antagonist: 0; D2 ag-1: 3; D2 ag-2: 1

How did O=C(NCC1CCCO1)c1cccc(S(=O)(=O)N2CCCCC2)c1 (stereo not given) do in these assays?
D2 PAM-1: 8; D2 PAM-2: 4; D2 antagonist: 31*; D2 ag-1: -1; D2 ag-2: 0

What do the screens show for `Cc1cccc(CCNC(=O)c2ccc(CSCc3cccc(Cl)c3)o2)c1`?
D2 ag-2: 0

How did COc1cc(OC)c2c(-c3ccccc3)cc(=O)oc2c1C(CC(=O)N1CCN(c2ccccc2)CC1)c1ccc2c(c1)OCO2 (stereo not given) do in these assays?
D2 PAM-2: -8; D2 antagonist: -1; D2 ag-2: 0

Results for COc1cc(C(=O)N(Cc2cccnc2)Cc2cc3cc4c(cc3[nH]c2=O)OCCO4)cc(OC)c1OC ?
D2 PAM-1: 5; D2 PAM-2: 7; D2 antagonist: 37*; D2 ag-1: -3; D2 ag-2: 0

How did c1ccc(CCn2nnnc2CN2CCCc3ccccc32)cc1 do in these assays?
D2 PAM-1: 1; D2 PAM-2: -5; D2 antagonist: 9; D2 ag-1: 1; D2 ag-2: 0

Results for Cc1ccc(S(=O)(=O)N(C)C)cc1NC(=O)C1CCCN(C(=O)c2ccc(Cl)cc2)C1 (stereo not given) ?
D2 PAM-1: -2; D2 PAM-2: -1; D2 antagonist: 31*; D2 ag-1: -3; D2 ag-2: 0

What do the screens show for `O=C(Nc1ccccc1N1CCCCC1)c1ccc(-c2cccc(Cl)c2)o1`?
D2 PAM-1: -6; D2 PAM-2: 12; D2 antagonist: -6; D2 ag-1: -6; D2 ag-2: 0

What do the screens show for `OCCNCc1cc(Br)ccc1OCc1ccccc1Cl`?
D2 PAM-1: -26; D2 PAM-2: 0; D2 antagonist: 42*; D2 ag-1: 2; D2 ag-2: 0
